Compound activity as filed in PubChem.
A selection: hits, their analogues and other compounds. The true share with any hit is near 13%.
A350 fluor: compound fluoresces in the Alexa 350 spectral region; Compound autofluorescence, 340/450 nm, Alexa 350 dye-equivalents; stronger effect = higher value; max dye-equivalent concentration, M; 11% of 59,000 active; AID 590; in the data active means max dye-equivalent concentration above about 10 nM; inconclusive means mostly about 1.1 nM to 9.6 nM
4-MU autofl: compound fluoresces in the 4-MU spectral region | compound autofluorescence, 340/450 nm, 4-MU equivalents; stronger effect = higher value | max dye-equivalent concentration, M | 11% of 59,000 active; in the data active means max dye-equivalent concentration above about 10 nM; inconclusive means mostly about 1.1 nM to 9.6 nM
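Compounds in 100 mM Tris, pH 8.0, sat 15 min at room temperature before fluorescence was read at 340 nm excitation/450 nm emission; a per-plate six-point 4-MU standard curve converted signals to dye-equivalent concentration at each compound concentration.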
AID923: qHTS Assay for Allosteric/Competitive Inhibitors of Caspase-1: Spectroscopic Profiling in AFC Spectral Region; compound fluorescence, AFC spectral region (405/520 nm); Potency, µM (series often up to 57.5 µM), for inactives: at the top dose fluorescence increase, most hits filed as activators; 1.1% of 75,000 active; further: potency means the concentration at half of the fitted maximal effect; 0% is about no effect
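Baseline compound fluorescence (AFC region, 405 nm ex/520 nm em) taken from the intercept of kinetic reads with 50 nM caspase-1 and 5 uM Ac-WEHD-AFC; normalized to an on-plate AFC standard curve; compounds titrated up to 57 uM.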
HSD17B inhib: HSD17B dehydrogenase inhibition. Q99714. recombinant HSD17B10, NADH fluorescence kinetic. Potency, µM (titrated, usually from 57.1 µM), for the others: at the top dose activity change, negative = inhibition, hits mostly inhibitors. 7.6% of 75,000 active. AID 893;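 further: the protocol describes HADH2 (HSD17B10) and not the HSD17B4 of the title; potency means the concentration at half of the fitted maximal effect; on the % scale 0 is the no-effect control and ±100 the full control effect; nearly all actives have a fitted effect of over 70% in size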
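20 nM HADH2, pH 9.0 Tris/Tween; cpd preinc 15 min RT; start w/ 1 mM NAD+ + 90 uM b-hydroxybutyryl-CoA; kinetic fluor ex360/em450 q30s x 4 min; delta last-first.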
HADH2 inhib: inhibitors of human HADH2 dehydrogenase; AID 886; recombinant HADH2, NADH fluorescence, beta-hydroxybutyryl-CoA; Potency, µM (series often up to 57.1 µM), for inactives: at the top dose activity change, negative = inhibition, most hits filed as inhibitors; 3.4% of 73,000 active; Q99714; further: potency means the concentration at half of the fitted maximal effect; on the % scale 0 is the no-effect control and ±100 the full control effect; nearly all actives have a fitted effect of over 60% in size
Target sequence (Q99714 whole entry, looked up, one chain of several): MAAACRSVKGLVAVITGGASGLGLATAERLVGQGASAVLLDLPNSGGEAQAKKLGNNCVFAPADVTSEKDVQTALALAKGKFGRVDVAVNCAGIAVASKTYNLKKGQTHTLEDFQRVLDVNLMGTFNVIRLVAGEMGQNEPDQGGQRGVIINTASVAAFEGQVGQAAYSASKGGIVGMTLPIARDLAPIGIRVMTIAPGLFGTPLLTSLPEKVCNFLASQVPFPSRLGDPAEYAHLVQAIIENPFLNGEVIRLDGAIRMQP
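20 nM HADH2 + cpd, 15 min RT; add 1 mM NAD+/90 uM beta-hydroxybutyryl-CoA; kinetic fluorescence 360/450 nm, 4 min. Tris-HCl pH 9.0, 0.01% Tween-20.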
Numbers without * were called inactive; i = inactive; ? = inconclusive; . = no result given; ! = not confirmed by another sample; [ ] = remark or other dose. Unless noted, the call rests on the fitted dose curve; in most records, active means well fitted curve in the direction sought with a large enough effect; inconclusive means small, poorly fitted or top-dose-only effect, or another doubt; inactive means no such curve, though single readings can be large; an effect the other way counts as inactive or inconclusive.

SMILES | A350 fluor | 4-MU autofl | AID923 | HSD17B inhib | HADH2 inhib
O=C(Cc1c(O)c2ccccc2[nH]c1=O)NCc1ccc(F)cc1 | i | i | 0.9% | 31.6µM* | 7.3%
O=C(O)/C=C\c1c2ccc(=O)c(O)c-2oc2c(O)c(O)ccc12 | i | i | -3.9%[11.5 µM] | 0.794µM* | 1µM*
CCN(c1nc(N)c(C(=O)N=C(N)N)nc1Cl)C(C)C | ? | ? | -2.1% | -5.5% | 12.5%
O=C(OCc1cc2ccccc2[nH]c1=O)C1CCCCC1 | ? | ? | 1.1% | -0.6% | -0.1%
O=C(CCSc1nc(-c2ccco2)cc(C(F)(F)F)n1)Nc1ccc2c(c1)OCO2 | i | i | -2.2% | 4.6% | 4.5%
Cc1cc(-c2cccs2)c2c(n1)sc1c(=O)[nH]c(=O)[nH]c12 | 4.85e-08M* | 4.76e-08M* | 0.0% | ? | -6.0%
CC(C)(Oc1ccc(Cl)cc1)C(=O)O | i | i | -2.9% | 8.8% | -0.4%
COc1ccc(NC(=O)N2CC3(CCN(C(=O)c4csnn4)CC3)C2)cc1 | i | i | 5.7% | 6.4% | 0.2%
CCCCc1c(O)c2ccccc2[nH]c1=O | i | i | 1.0% | 20µM* | ?
CNc1ncnc2ccc(-c3ccccc3C#N)cc12 | i | i | 0.1% | 3.16µM* | 143.8%
COc1cccc(NC(=O)Cc2c(O)c3ccccc3[nH]c2=O)c1 | i | i | -1.0% | 31.6µM* | ?
O=c1[nH]ncc2ccccc12 | . | . | 0.2% | 31.6µM* | -2.2%
COc1ccc(CN(C(=O)c2oc3ccccc3c2C)C2CCS(=O)(=O)C2)cc1OC (stereo not drawn) | i | i | -1.7% | 8.7% | 10.6%
C(=N\n1cnnc1)/c1ccc(N2CCOCC2)cc1 | . | . | 5.0% | ? | ?
O=c1c2[nH]c3ccc(F)cc3c2ncn1C1CCCCC1 | 1.05e-08M* | 4.09e-08M* | 2.4% | 31.6µM* | -10.7%
COc1ccc(C(=O)c2ccc(OC)c(OC)c2)cc1OC | i | i | 1.9% | -5.7% | -5.3%
Cc1sc(-n2c(C)ccc2C)c(C#N)c1C | 1.04e-08M* | ? | . | . | .
N#Cc1ccccc1-c1ccc2ncnc(NC3CC3)c2c1 | i | i | 0.3% | -2.1% | 4.0%
O=C(Cc1c(O)c2ccccc2[nH]c1=O)OC1CCCCC1 | . | . | -0.8% | 25.1µM* | ?
CCN(CC)CCNC(=O)c1ccc(N)cc1 | 5.53e-08M*! | 5.13e-08M*! | 1.2% | 7.4% | 4.7%[25.6 µM]
CCOC(=O)NC(=O)CSc1nc(C)cc(C(F)(F)F)c1C#N | i | i | 2.1% | 3.0% | -15.4%
CN(C)c1nc(-c2ccccc2C(F)(F)F)nc2ccccc12 | i | i | 2.5% | 8.2% | 10.4%
O=C(c1cnccn1)N1CCC2(CC1)CN(Cc1nccs1)C2 | i | i | 3.3% | 2.8% | -5.0%
COc1ccc(CCNC(=O)CN(c2ccccc2OC)S(C)(=O)=O)cc1 | 9.9e-08M* | 1.06e-07M* | 4.8% | ? | 14.9%
CCCc1c(C)c2ccccc2[nH]c1=O | i | i | -0.6% | 0.5% | -5.5%
SMILES | A350 fluor | 4-MU autofl | AID923 | HSD17B inhib | HADH2 inhib
CCCCCCCC#Cc1ccccc1C(NC(=O)OC)C(C(=O)OC)C(=O)OC (stereo not drawn) | . | . | -0.2%[11.5 µM] | -0.4%[11.4 µM] | 12.5%[11.4 µM]
COc1ccc2[nH]cc(CCNc3ccnc(-c4ccccc4C(F)(F)F)n3)c2c1 | i | i | -0.6% | 9.9% | 10.1%
N#Cc1c(C(F)(F)F)cc(-c2ccco2)nc1SCc1ccncc1 | 4.62e-07M* | 6.88e-07M* | 6.3% | 15.8µM* | 25.1µM*
O=C(CSc1nc(-c2ccco2)cc(C(F)(F)F)n1)N1CCCc2ccccc21 | i | i | 0.4% | 2.9% | 9.1%
CC1=CC(=O)C2C(C)(C)CCC[C@@]2(C)[C@@]1(O)CCc1ccoc1 (stereo partly drawn) | . | . | 0.6% | ? | .
O=C(CSc1nc2ncc(Br)cc2[nH]1)Nc1ccc2c(c1)OCO2 | 1.59e-08M* | 1.1e-08M* | -2.0% | -22.5% | -10.6%
Cc1oc(-c2cccs2)nc1CS(=O)CC(=O)NCCc1ccccc1 (stereo not drawn) | . | . | -3.3% | 25.1µM* | -25.0%
CCn1c(Sc2nc(C)nc3scc(-c4cccs4)c23)n[nH]c1=O | ? | i | -0.7% | -9.9% | -9.7%
